Pf Dd2 inh – qHTS Primary assay for Inhibitors of Plasmodium falciparum Dd2 growth in vitro; Potency, µM (series often up to 28.9 µM), inactives show at the highest dose activity, negative = inhibition, hits mostly inhibitors; 120,000 compounds, 4.3% hits; P. falciparum Dd2 growth, SYBR Green, 72 h; active = well fitted inhibition curve with a large enough effect;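 also: plate controls were DMSO vehicle for no effect and reference drug for full effect; nearly all actives have a fitted effect of over 65% in size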
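Readout: SYBR Green fluorescence, 485 nm excitation, 535 nm emission, after ~16 h lysis at 37C. Before that, Dd2-infected red cells (2.5% hematocrit) grew 72 h with compound, 29 uM top final concentration.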
Active calls of the source: *; i = inactive; [ ] = another dose, or the depositor's remark. The full list was thinned out, with hits kept by preference. Potency is read from the fitted curve at half-maximal effect.

SMILES | Pf Dd2 inh
O=C(Nc1ccc2nc(SCC(=O)N3CCCC3)sc2c1)c1ccccc1 | -13.9%
Cc1cc(C)c(NC(=O)CSc2nc(-c3ccc(F)cc3)nc3c2Cc2c(CO)cnc(C)c2O3)c(C)c1 | 10.7%
CCOC(=O)C1(Cc2ccccc2)CCCN(C(=O)c2ccccc2SC)C1 (stereo not drawn) | -34.2%
Cc1cc(O)c(CN2CCN(c3ccc(F)cc3)CC2)c2oc(=O)cc(C)c12 | 11.2µM*
CCC(=O)N1CCc2cc(Br)cc(S(=O)(=O)N3CCCC(C(=O)NCc4ccc(C)cc4)C3)c21 (stereo not drawn) | i
Cc1ccc(C(=O)N2CCc3nc(C4CC4)nc(-c4ccc(Cl)cc4)c3CC2)cc1 | -15.0%
CCN(CC1CCN(C2CCN(C)CC2)CC1)C(=O)c1ccc(-c2ccccc2)cc1 | 12.6µM*
CCCCc1nn(CC(=O)NCc2c(C)noc2C)c(=O)n1-c1ccccc1 | -13.3%
CCC(NC(=O)c1cc(OC)ccc1OC1CCN(C(C)=O)CC1)c1ccc(F)cc1 (stereo not drawn) | -0.5%
Cc1ccc(C(=O)NCCn2cccc2-c2nc(-c3ccc4c(c3)OCO4)no2)cc1C | -30.2%
O=C(NCC1CCN(c2cc(-c3ccccc3)[nH]n2)CC1)c1ccc[nH]c1=O | -28.4%
O=C(O)CCC(=O)N[C@H]1CO[C@H]2[C@@H]1OC[C@@H]2n1nnnc1Oc1ccc2c(c1)OCO2 | 9.3%[44.1 µM]
O=C(C1CC1)N1Cc2ccccc2NC(=O)C12CCNCC2 | 20.0%
CC(C)NC(=O)c1coc(COc2ccc3c(c2)C(c2cccc(F)c2)N(C(=O)C2CC2)CC3)n1 (stereo not drawn) | -22.9%
C[S+](=O)([O-])c1ccc(-c2nc(C(=O)N3CCOCC3)n3ccncc23)cc1 | 7.94µM*
O=C1NCCCCCN(C(=O)NCc2ccc(F)cc2)[C@H]2CCC[C@@H]12 | 24.4%
O=C(O)c1nn(CC2CC2)c2c1CN(C(=O)c1nccc3ccccc13)CC2 | 11.2%
COCCNC(=O)N1CCN(Cc2ccco2)CC(C(=O)O)C1 (stereo not drawn) | 8.0%
COc1ccc(OCC(=O)Nc2cc(-c3nc4ccccc4s3)ccc2C)cc1 | 3.5%
CCOc1ccc(NC(=O)C2Cn3cccc3C(=O)N2)cc1 (stereo not drawn) | -3.5%
COc1cccc(-c2[nH]ncc2CN)c1 | 2.9%
CC(C)S(=O)(=O)c1oc(-c2ccc(F)cc2)nc1S(=O)(=O)c1ccccc1 | 6.31µM*
OC1(CN2CCN(c3nccs3)CC2)CCCNC1 (stereo not drawn) | -3.7%
NCCc1ccc(CN2CCC(Oc3ncccn3)CC2)cc1 | -8.4%
CCc1nc2c(c(-c3ccc(Cl)cc3)n1)CCN(Cc1ccc(C(F)(F)F)cc1)CC2 | i
SMILES | Pf Dd2 inh
CO[C@@H]1CO[C@H]2[C@@H]1OC[C@@H]2NC(=S)Nc1ccc(Cl)cc1 | 24.0%[44.1 µM]
O=C(NC1C[C@H]2CC[C@@H](C1)N2C(=O)Cc1ccc(Br)cc1)c1ccncc1 (stereo partly drawn) | i
COc1ccc(NC2CCCN(C(=O)c3ccccc3C(F)(F)F)C2)cc1OC (stereo not drawn) | i
Cc1ccc(C(=O)N2CCC3(CCCN(C4CCOCC4)C3=O)C2)cc1F (stereo not drawn) | -10.6%
COc1ccc(Cl)cc1S(=O)(=O)N1CCC(n2cnnc2C)CC1 | -25.6%
COCCN1CC2(CCCN(C(=O)c3cc(-c4ccsc4)n[nH]3)C2)CCC1=O (stereo not drawn) | -18.0%
C=Cc1ccc(CSc2nc(-c3ccccc3C)nc3c2Cc2c(CO)cnc(C)c2O3)cc1 | 5.62µM*
CCOc1ccc(-c2nnc(CCC(=O)NCCc3ccccc3)c(=O)[nH]2)cc1 | -18.2%
Cn1cc(-c2cc3n(n2)CCC(=O)N3CCCC(=O)Nc2ccc(Cl)cc2)c2ccccc21 | 1.7%
Cc1cnc(CC2CCN(C(=O)C3CC3)CC2)n1Cc1ccccc1 | 6.31µM*
CC(C)CNC(=O)Nc1cccc(-c2ccc(N3CCC(C)CC3)nn2)c1 | -16.1%
CCn1cc2nc(SCc3cccc(Cl)c3)n(Cc3ccc(C)cc3)c(=O)c2n1 | i
CC(C)=CC(=O)N1CC[C@H](NC(=O)NC(C)C)[C@H]1C(=O)N[C@H](Cc1c[nH]c2ccccc12)C(N)=O | -5.6%
CCC(=O)N1CCc2cc(Br)cc(S(=O)(=O)CCC(=O)NCCc3ccccc3)c21 | -3.5%
CC(C)C(=O)N1Cc2ccccc2CC2(CCCN(Cc3ccccc3)C2)C1 (stereo not drawn) | 3.55µM*
CC(C)N1CCN(C(=O)c2ccc(N3CC4CC(C3)[C@H]3CCCC(=O)N3C4)nc2)CC1 (stereo partly drawn) | -24.4%
Cc1cccc(CNC(=O)c2ccc3c(c2)N(C)C2CCCN2C3=O)c1 (stereo not drawn) | 10µM*
Cc1ncsc1CN1CCC2(CC1)CC(Cc1nc(-c3ccccc3)no1)CCO2 (stereo not drawn) | i
CCC(=O)N1Cc2ccccc2CC2(CCCN(CC3CCNCC3)C2)C1 (stereo not drawn) | -2.1%
O=C(NCc1ccc2c(c1)OCO2)c1nc(-c2ccc(Cl)cc2Cl)c2ccccn12 | i

Assay outcomes deposited in PubChem by National Center for Advancing Translational Sciences (NCATS).
